The nature of test [1]: AP1 Signaling Pathway (AID 357).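 Further: ME-180 reporter cells stimulated with EGF at its EC50 level; on the % scale 0 is the no-effect control and ±100 the full control effect.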 As to conditions: ME-180 AP-1-bla reporter, EGF-induced, beta-lactamase ratio, 5 h; at 7.69 µM (top of the series) unless noted. Summed up:
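Cells are seeded overnight, exposed to compound titrations and an EC50 level of EGF for 5 hours at 37 °C, then loaded with CCF4 dye for 2.5 hours. Beta-lactamase activity under the AP-1 element is read as a blue/green ratio.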

Test [2] addresses Cytochrome P450 1A2 (Homo sapiens) (UniProt P05177). The experiment in a line: p450-cyp1a2 (AID 410; calls by dose curve; further: potency means the concentration at half of the fitted maximal effect;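 on activity change, negative = inhibition: -100% = full effect of reference inhibitor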). Summed up:
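Luminescent demethylation readout: Luciferin-ME (100uM, equal to Km) turned over by 20nM CYP1A2 for 60 min at room temperature after NADPH regeneration addition, following 10 min compound preincubation. Normalization used 57 uM furafylline as full inhibition.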

The nature of test [3]: Stat Signaling Pathway (AID 446).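 Further: ME-180 cervical cancer cells given 40 pM IL-6 alongside compound; SIE-controlled beta-lactamase reporter measured as 460/530 nm FRET emission ratio; on the % scale 0 is the no-effect control and ±100 the full control effect.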 The settings on record: ME-180 (cervical carcinoma) SIE beta-lactamase reporter, IL-6 stimulated, 5 h; at 7.69 µM (top of the series) unless noted. In short, it runs like this:
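FRET read-out (405 nm excitation, 460/530 nm emission) of a beta-lactamase reporter under a STAT-inducible element in ME-180 cervical carcinoma cells. Cells with compound receive 40 pM IL-6 for 5 h. Values are normalised to AC90 stimulation and AC90 JAK-inhibitor controls.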

Test [4] deals with Glucocorticoid receptor (Homo sapiens) (UniProt P04150). The experiment in a line: GR-GFP Redistribution (AID 450;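 active means compounds whose dose series gives a full or clear partial fitted curve of increased nuclear translocation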; further: potency means the concentration at half of the fitted maximal effect). As to conditions: U2OS GR-GFP nuclear translocation, laser cytometry, 2 h.
Chain of Glucocorticoid receptor (Homo sapiens) (P04150 whole entry, looked up, the tested form may be a part): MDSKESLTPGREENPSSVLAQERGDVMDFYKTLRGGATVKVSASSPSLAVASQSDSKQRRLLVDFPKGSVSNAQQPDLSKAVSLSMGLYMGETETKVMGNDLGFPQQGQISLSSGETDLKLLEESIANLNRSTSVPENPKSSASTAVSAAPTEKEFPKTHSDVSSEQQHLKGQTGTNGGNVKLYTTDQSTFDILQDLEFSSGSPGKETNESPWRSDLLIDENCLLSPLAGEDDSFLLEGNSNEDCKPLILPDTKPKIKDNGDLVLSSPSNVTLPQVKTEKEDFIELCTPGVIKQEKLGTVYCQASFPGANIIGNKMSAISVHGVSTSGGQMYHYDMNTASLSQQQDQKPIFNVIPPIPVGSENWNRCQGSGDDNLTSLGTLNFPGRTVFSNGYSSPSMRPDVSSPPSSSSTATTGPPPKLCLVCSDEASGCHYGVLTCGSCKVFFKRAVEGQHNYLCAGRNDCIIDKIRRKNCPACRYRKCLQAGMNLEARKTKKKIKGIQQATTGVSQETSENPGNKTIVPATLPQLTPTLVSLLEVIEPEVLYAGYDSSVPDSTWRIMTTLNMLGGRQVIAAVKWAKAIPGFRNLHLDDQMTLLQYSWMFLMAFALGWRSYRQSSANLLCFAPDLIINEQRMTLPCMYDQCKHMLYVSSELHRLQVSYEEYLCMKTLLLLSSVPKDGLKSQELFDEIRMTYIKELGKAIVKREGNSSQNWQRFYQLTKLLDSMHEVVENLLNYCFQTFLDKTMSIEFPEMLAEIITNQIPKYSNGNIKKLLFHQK
For test [5] the target is unchanged. The experiment in a line: GR-EFC Redistribution (AID 451; calls by dose curve; further: potency means the concentration at half of the fitted maximal effect). As to conditions: CHO-K1 GR-EFC translocation, beta-gal luminescence, 2 h. In short, it runs like this: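 Translocation of GR-ED fusion to nuclear EA restores b-gal, read by luminescence after 1 h room-temperature detection. Engineered CHO-K1 biosensor cells, 1,000/well, exposed 2 h at 37 C to titrations up to 46 uM final.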

The target of test [6] is Mitogen-activated protein kinase 10 (Mus musculus) (UniProt Q61831). Kind of test: JNK3 AlphaScreen Assay (AID 530).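 Further: kinase came from lysate of stimulated human HepG2 cells; signal reports phosphorylation of biotinylated GST-cJun 1-79 at Ser73 with 10 µM ATP; on the % scale 0 is the no-effect control and ±100 the full control effect.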 In short, it runs like this:
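qHTS titrations with 15 min compound pre-incubation before adding ATP (10 uM final). Read-out: AlphaScreen of Ser73-phosphorylated biotin-GST-cJun using HepG2 lysate JNK3 activated by IL-1β and TNFα.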
(Alpha assays give light when donor and acceptor beads are brought close together.)

Test [7] addresses 3',5'-cyclic-AMP phosphodiesterase 4B (Homo sapiens) (UniProt Q07343). The experiment in a line: qHTS Assay for Inhibitors of PDE-IV (AID 607; active means well fitted activation curve with a large enough effect in the main read-out, with a control signal flat, not every such curve was filed as active; further: % of control where 0% means no effect). In short, it runs like this:
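Cell-based read-out of cAMP via a modified cyclic nucleotide-gated channel and membrane potential dye (535/590 nm) in HEK293 cells expressing PDE4 endogenously. Compounds tested up to 22.9 uM final; 100 uM RO 20-1724 reference.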
A general note: In qHTS, concentration-response curves come from the screen itself.

In test [8] the target is Cytochrome P450 3A4 (Homo sapiens) (UniProt P08684). The experiment in a line: qHTS Assay for Activators of Cytochrome P450 3A4 (AID 885; active means well fitted curve in the direction sought with a large enough effect; an effect the other way counts as inactive or inconclusive; further: nearly all actives have a fitted effect of over 65% in size). Summed up: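 Luminescent readout of luciferin formed from 25 uM Luciferin-PPXE (KM level) by 20 nM CYP3A4 in 200 mM KPO4, with 60 min NADPH-driven reaction at room temperature after 10 min compound exposure. Ketoconazole (57 uM) defined 100% inhibition.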
Chain of Cytochrome P450 3A4 (Homo sapiens) (P08684 whole entry, looked up): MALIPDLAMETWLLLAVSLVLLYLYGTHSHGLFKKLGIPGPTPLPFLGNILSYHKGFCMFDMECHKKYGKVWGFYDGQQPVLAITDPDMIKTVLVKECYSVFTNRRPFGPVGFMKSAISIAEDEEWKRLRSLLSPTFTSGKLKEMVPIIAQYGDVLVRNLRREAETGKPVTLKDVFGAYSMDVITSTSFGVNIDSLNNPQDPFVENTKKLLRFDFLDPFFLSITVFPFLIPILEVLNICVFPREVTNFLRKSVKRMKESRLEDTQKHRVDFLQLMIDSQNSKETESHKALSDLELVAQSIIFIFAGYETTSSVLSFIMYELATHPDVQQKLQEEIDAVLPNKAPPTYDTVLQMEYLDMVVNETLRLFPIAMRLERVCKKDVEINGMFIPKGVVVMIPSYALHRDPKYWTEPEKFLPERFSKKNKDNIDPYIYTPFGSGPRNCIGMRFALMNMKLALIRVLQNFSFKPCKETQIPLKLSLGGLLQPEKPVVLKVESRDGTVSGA

The nature of test [9]: qHTS Assay for Lipid Storage Modulators (AID 1519; calls by dose curve). The settings on record: Drosophila S3 cells, BODIPY lipid droplet/cell ratio, laser cytometry, cells loaded with oleic acid; for activity change, negative = inhibition: at 57.5 µM (top of the series). Summed up: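 Cells seeded at 5,000 per well were treated with compounds over a concentration series and loaded with oleic acid (400 uM, as added). Lipid droplet fluorescence (488 nm excitation, 500-530 nm channel) was read by laser-scanning cytometry and normalized to 20 uM Triacsin C.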

Test [10] can be described thus: Primary qHTS for small molecule stabilizers of the endoplasmic reticulum resident proteome: Secreted ER Calcium Modulated Protein (SERCaMP) assay (AID 1508630; active means well fitted curve in the direction sought with a large enough effect; an effect the other way counts as inactive or inconclusive; further: on the % scale 0 is the no-effect control and ±100 the full control effect). In short, it runs like this: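 The SH-SY5Y reporter protocol was run at 3 concentrations up to 38.3 uM (primary) or 11 concentrations (follow-up): 16 h compound, 100 nM thapsigargin for 4 h, then extracellular luciferase luminescence.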

Test [11] in a line: NFAT Signaling Pathway (AID 444). The settings on record: Jurkat NFAT-bla M1, carbachol, beta-lactamase ratio, 5 h; at 7.69 µM (top of the series) unless noted. Summed up:
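Read-out: CCF4 FRET ratio (460 nm/530 nm) after 1 h RT dye loading, used for %activity and AC50 from titration series. Cells: Jurkat NFAT-β-lactamase/M1 line, treated with compound plus 1 uM carbachol for 5 h, 37 °C.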

Test [12] can be described thus: Confirmation and Secondary Assay for Modulators of Hemoglobin Beta Chain Splicing at IVS2 705 locus (AID 930; active means well fitted curve in the direction sought with a large enough effect; an effect the other way counts as inactive or inconclusive;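 further: HeLa cells stably expressing the EGFP-705 splicing reporter; GFP fluorescence per well restored by corrected splicing of the IVS2-705 intron in EGFP; % of control where 0% means no effect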). In short, it runs like this: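 Read-out: total peak GFP fluorescence per well (488 nm excitation, 500-520 nm emission) by laser-scanning cytometry. Cells: HeLa EGFP-705 splicing reporter, 2 days compound exposure in Optimem/2% FCS.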
Test [13] addresses Ubiquitin carboxyl-terminal hydrolase 1 (Homo sapiens) (UniProt O94782). Kind of test: Inhibitors of USP1/UAF1: Pilot qHTS (AID 504865; active means well fitted curve in the direction sought with a large enough effect; an effect the other way counts as inactive or inconclusive;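 further: rhodamine fluorescence freed from ubiquitin-rhodamine substrate followed over time; top concentration of the series differs between compounds; on the % scale 0 is the no-effect control and ±100 the full control effect; nearly all actives have a fitted effect of over 35% in size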). Summed up: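 1nM USP1/UAF1 + cpd, 15 min RT; start w/ Ub-Rho 150nM final; kinetic FL 480/540 nm, 6 reads q60 s. Buffer 50mM HEPES pH 7.8, 0.5mM EDTA, 1mM TCEP, 0.01% Tween-20, 0.1 mg/ml BSA.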
Test [14] has as its target Lysosomal acid glucosylceramidase (Homo sapiens) (UniProt P04062). Kind of test: Glucocerebrosidase-p2 (AID 348; in the data active means potency below about 10 µM; further: potency means the concentration at half of the fitted maximal effect). The settings on record: purified GBA, blue fluorogenic substrate, 40 min. In short, it runs like this:
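Normal human glucocerebrosidase (0.2 nM) with blue fluorogenic substrate (80 uM final) in citrate/phosphate pH 5.9 with 10mM sodium taurocholate, 0.01% tween-20; 40 min RT, NaOH/glycine stop; fluorescence Ex 365/Em 440; AC50 from a titration from 0.6 nM upwards.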

Where [15] appears, read: measured here: cell count channel max response.
The mark [16] stands for this setting: measured here: lipid channel max response.

Molecules are shown by their SMILES. Results filed as inconclusive are left out. Active and inactive are the calls of the source. Unless noted, the call rests on the fitted dose curve; in most records, active means well fitted curve in either direction with a large enough effect (not every such curve was filed as active); inconclusive means small, poorly fitted or top-dose-only effect, or another doubt; inactive means flat fitted curve, though single readings scatter.

Chain of Lysosomal acid glucosylceramidase (Homo sapiens) (P04062 whole entry, looked up): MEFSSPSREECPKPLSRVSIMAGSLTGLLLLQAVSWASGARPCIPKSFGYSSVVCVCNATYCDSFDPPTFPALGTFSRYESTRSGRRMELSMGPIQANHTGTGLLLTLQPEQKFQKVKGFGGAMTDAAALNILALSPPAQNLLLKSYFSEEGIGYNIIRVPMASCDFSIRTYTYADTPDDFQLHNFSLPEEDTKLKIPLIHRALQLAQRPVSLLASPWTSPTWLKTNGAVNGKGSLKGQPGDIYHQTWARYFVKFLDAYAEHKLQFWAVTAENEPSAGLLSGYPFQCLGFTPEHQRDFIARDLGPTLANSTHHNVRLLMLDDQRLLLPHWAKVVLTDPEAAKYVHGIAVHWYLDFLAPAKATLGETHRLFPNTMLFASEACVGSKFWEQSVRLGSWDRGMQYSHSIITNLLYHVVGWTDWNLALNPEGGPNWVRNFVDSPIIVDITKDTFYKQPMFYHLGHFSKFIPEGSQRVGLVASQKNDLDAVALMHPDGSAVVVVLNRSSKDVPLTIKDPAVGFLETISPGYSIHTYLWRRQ
Chain of Cytochrome P450 1A2 (Homo sapiens) (P05177 whole entry, looked up): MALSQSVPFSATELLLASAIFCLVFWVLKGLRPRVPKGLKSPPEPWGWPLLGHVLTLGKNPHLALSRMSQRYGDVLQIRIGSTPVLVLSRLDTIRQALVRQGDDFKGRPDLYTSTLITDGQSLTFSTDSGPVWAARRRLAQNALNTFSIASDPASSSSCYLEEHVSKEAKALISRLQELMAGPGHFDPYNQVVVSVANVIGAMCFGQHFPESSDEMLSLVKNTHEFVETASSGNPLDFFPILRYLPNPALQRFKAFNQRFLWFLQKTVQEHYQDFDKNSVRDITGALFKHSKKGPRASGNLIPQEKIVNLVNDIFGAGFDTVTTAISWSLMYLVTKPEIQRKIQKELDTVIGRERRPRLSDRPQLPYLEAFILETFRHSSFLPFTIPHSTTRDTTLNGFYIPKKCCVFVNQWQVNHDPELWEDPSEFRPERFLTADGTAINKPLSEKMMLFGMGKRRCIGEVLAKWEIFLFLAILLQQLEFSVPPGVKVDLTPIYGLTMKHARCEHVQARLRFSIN
Chain of 3',5'-cyclic-AMP phosphodiesterase 4B (Homo sapiens) (Q07343 whole entry, looked up): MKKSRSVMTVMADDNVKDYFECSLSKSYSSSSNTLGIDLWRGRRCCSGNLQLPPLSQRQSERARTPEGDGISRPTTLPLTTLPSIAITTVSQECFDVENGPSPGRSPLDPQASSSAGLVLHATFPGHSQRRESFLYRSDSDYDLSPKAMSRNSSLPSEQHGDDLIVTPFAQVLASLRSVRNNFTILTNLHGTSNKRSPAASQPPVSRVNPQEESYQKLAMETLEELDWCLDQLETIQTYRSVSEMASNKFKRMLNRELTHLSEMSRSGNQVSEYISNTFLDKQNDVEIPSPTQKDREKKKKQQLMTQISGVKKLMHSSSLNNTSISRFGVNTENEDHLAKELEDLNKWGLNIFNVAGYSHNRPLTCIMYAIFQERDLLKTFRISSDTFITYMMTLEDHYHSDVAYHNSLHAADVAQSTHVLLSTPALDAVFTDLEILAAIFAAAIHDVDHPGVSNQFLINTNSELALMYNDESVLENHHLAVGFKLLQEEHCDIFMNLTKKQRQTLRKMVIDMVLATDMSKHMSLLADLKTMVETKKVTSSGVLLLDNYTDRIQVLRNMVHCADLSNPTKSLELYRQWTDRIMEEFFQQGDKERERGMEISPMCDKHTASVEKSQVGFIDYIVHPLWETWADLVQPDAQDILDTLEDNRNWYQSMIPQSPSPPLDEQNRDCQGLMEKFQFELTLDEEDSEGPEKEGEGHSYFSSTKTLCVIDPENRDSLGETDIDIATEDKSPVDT
Chain of Ubiquitin carboxyl-terminal hydrolase 1 (Homo sapiens) (O94782 whole entry, looked up): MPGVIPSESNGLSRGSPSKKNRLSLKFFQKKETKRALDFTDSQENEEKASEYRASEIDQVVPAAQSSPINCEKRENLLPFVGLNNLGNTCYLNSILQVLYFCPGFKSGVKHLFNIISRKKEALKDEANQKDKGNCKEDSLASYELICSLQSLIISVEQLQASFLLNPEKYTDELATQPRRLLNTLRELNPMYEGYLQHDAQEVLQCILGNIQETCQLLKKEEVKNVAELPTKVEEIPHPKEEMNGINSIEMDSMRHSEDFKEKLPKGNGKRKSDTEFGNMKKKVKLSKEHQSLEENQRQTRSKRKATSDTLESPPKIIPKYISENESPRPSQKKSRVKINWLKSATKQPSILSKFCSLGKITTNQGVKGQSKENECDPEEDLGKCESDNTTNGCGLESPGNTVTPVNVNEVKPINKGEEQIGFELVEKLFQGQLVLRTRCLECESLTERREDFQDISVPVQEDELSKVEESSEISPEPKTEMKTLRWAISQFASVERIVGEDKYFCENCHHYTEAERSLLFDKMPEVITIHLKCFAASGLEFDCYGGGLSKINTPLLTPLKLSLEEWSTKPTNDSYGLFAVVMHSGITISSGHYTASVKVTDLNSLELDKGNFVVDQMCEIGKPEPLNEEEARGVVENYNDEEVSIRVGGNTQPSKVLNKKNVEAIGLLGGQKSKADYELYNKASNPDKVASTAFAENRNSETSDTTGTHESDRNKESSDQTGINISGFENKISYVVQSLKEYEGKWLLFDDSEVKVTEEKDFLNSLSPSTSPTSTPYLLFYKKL

`CNc1ncnc2ccc(-c3cccc(NS(C)(=O)=O)c3)cc12`: the activity change, negative = inhibition in test [1] is -20.9% (inactive); in [9], 1.53% (inactive). Also, the figures for the Potency in test [2], in test [4] and in test [5] were 316 nM (active), > 46 µM (inactive) and > 46 µM (inactive), respectively. Besides, the activity, negative = inhibition in test [3] was -3.45% (inactive). Further, the Potency result in test [6], in [7] and in [8] was “inactive” in each case. Further, the values for the max response in test [9] (setting [15]) and in test [9] (setting [16]) were -9.5% and -9.46%, respectively. Besides, in test [10], the result was inactive.

As for `CC(=O)NCCNc1nc(-c2ccc(N(C)C)cc2)nc2ccccc12`, the activity change, negative = inhibition in test [1] is 7.41% (inactive); in test [11] it was -28.2% (inactive); in [9] it was 9.02% (inactive). The figures for the Potency in test [2], in test [4] and in test [5] were 3160 nM (active), > 46 µM (inactive) and > 46 µM (inactive), respectively. Moreover, the Potency entry in test [6], in test [7], in test [8] and in [13] was “inactive” each time. Further, the result in [12] and in [10] was inactive. The figures for the max response in [9] (setting [15]) and in test [9] (setting [16]) were 13% and 24.4%, respectively.

For the compound `N#Cc1cccc(NC(=O)N2CCCC3(CCN(S(=O)(=O)c4ccccc4)CC3)C2)c1`, the values for the Potency in test [14] and in test [5] were > 11.4 µM (inactive) and > 46 µM (inactive), respectively. The activity, negative = inhibition in test [3] is -2.4% (inactive). Besides, the Potency entry in test [6] and in test [7] was “inactive” in each case. Moreover, the activity change, negative = inhibition in [9] is -3.45% (inactive). Further, the results for the max response in test [9] (setting [15]) and in test [9] (setting [16]) were 1.48% and -1.95%, respectively. In addition, the result in test [10] was inactive.

`CC(=O)N1CCC2(CC1)CN(Cc1ccc(C#N)cc1)C2`: the Potency in test [14] was > 11.4 µM (inactive); in test [5], > 46 µM (inactive). The activity change, negative = inhibition in test [11] was 0.883% (inactive); in test [9], -1.35% (inactive). In addition, the Potency result in test [6] and in [7] was “inactive” throughout. Further, the values for the max response in [9] (setting [15]) and in test [9] (setting [16]) were -0.767% and -0.217%, respectively. Besides, the outcome in [10] was inactive.

For the compound `O=C(Nc1cccc(F)c1)N1CC2(CCN(C(=O)c3cnccn3)CC2)C1`, the activity change, negative = inhibition in [1] is -4.36% (inactive); in test [11], 20.8% (inactive); in test [9] it was 6.82% (inactive). Moreover, the Potency entry in [2], in test [6] and in test [7] was “inactive” in each case. Also, the activity, negative = inhibition in [3] was -2.15% (inactive). The Potency in test [5] is > 46 µM (inactive). Also, the max response in test [9] (setting [15]) stood at 10.6%; in test [9] (setting [16]), 20.5%. In addition, in test [10], the result was inactive.

As to `Cn1cccc1C(=O)N1CCC2(CCCN(C(=O)Nc3ccccc3)C2)CC1`, the Potency in [14] was > 11.4 µM (inactive); in [5], > 46 µM (inactive). The activity change, negative = inhibition in [11] was -22.5% (inactive); in test [9], 7.87% (inactive). Further, the activity, negative = inhibition in test [3] was 4.11% (inactive). Also, the Potency result in test [6], in test [7] and in test [8] was “inactive” each time. Besides, the results for the max response in test [9] (setting [15]) and in test [9] (setting [16]) were 14.7% and 28.5%, respectively. Besides, the result in [10] was inactive.

Regarding `N#CCCn1c(=O)c(-c2cccs2)nc2cnc(N3CCNCC3)nc21`, the Potency in [14] was > 11.4 µM (inactive); in [4] it was > 9.22 µM (inactive); in test [5] it was > 46 µM (inactive). Besides, the Potency entry in test [6] and in test [7] was “inactive” throughout. The activity change, negative = inhibition in test [9] is -0.055% (inactive). In addition, the max response in test [9] (setting [15]) worked out at 5.4%; in test [9] (setting [16]), 9.49%. Further, in [10], the result was inactive.

For the compound `O=C(c1cccc(F)c1)N1CCC2(CCCN(C(c3ccccc3)c3ccccc3)C2)CC1`, the values for the Potency in test [14] and in test [5] were > 11.4 µM (inactive) and > 46 µM (inactive), respectively. Further, in test [3], the activity, negative = inhibition is 17.2% (inactive). Moreover, the Potency entry in test [6] and in test [7] was “inactive” throughout. Further, in test [9], the activity change, negative = inhibition was 2.12% (inactive). For the same compound, the max response was found to be 14.6% in test [9] (setting [15]) and 19.7% in [9] (setting [16]). Also, in [10], the outcome was inactive.

The values are drawn from PubChem BioAssay (NCATS).
